From PubChem
Chronic BCR inh = inhibitors of chronic active B-cell receptor signaling; Potency, µM (series often up to 46.1 µM), without a hit: at the top dose activity change, negative = inhibition, most hits filed as inhibitors; ABC-DLBCL IkBa-CBG/CBR reporter, luminescence ratio, 4 h; 340,000 compounds, 0.05% hits; active means well fitted inhibition curve with a large enough effect in the signal ratio, with a control signal flat, not every such curve was filed as active; inconclusive means small, poorly fitted or top-dose-only effect, or effect the other way, or a change in a side signal; the % refers to the signal ratio;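 further: potency means the concentration at half of the fitted maximal effect; plate controls were basal doxycycline-induced cells for no effect and cells given 10 µM MG132 for full effect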
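Concentration-response series (up to 46 uM) were applied to TMD8 dual-reporter cells for 4 h at 37C with doxycycline. Green/red ratio, after filter-overlap correction, defined %Activity; red signal alone was normalised to basal cells and zero luminescence.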
IL1B secr inh = blocks inflammasome-driven IL-1 beta release; THP-1 LPS/ATP IL-1B secretion, AlphaLISA, 16 h; hits give low values; activity change, % at 57.5 µM; 360,000 compounds, 4.7% hits; AID 743279; in the data active means activity change below about -50%; inconclusive means mostly about -30% to -49%; further: on the % scale 0 is the no-effect control and ±100 the full control effect
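Secreted IL-1B measured by AlphaLISA bead assay after 16 h compound exposure of THP-1 cells; compounds (final up to 57.5 uM) added 1 h before LPS (250 ng/mL) and ATP (1.25 mM) stimulation; lower signal means less secretion.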
SW480 rerep = inducers of DNA re-replication in SW480 colon cancer cells; SW480 DNA re-replication, Hoechst DNA content imaging, 48 h; Potency, µM (top dose mostly 46.1 µM), for inactives: at the highest dose re-replication activation, actives largely listed as activators; 340,000 compounds, 1.8% hits; further: potency means the concentration at half of the fitted maximal effect; % of control where 0% means no effect; nearly all actives have a fitted effect of over 55% in size
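Readout is total intensity of Hoechst-stained nuclei, excited at 405 nm and collected at 500-530 nm. Compound treatment lasted 48 hr at 37 C in 5% CO2 before staining.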
DT40 TDP1 CPT = DT40-hTDP1 cell growth loss with CPT. chicken DT40 Tdp1-/-;hTDP1 cells + 20 nM CPT, ATP luminescence, 48 h. 420,000 compounds, 12% hits. Potency, µM (titrated, usually from 46.2 µM), for inactives: at the top dose activity change, negative = growth inhibition, most hits filed as inhibitors. AID 686979; further: potency means the concentration at half of the fitted maximal effect; on the % scale 0 is the no-effect control and ±100 the full control effect; nearly all actives have a fitted effect of over 55% in size
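Chicken DT40 Tdp1-/- cells complemented with human TDP1, 400 cells/well, exposed to compounds plus 20 nM camptothecin for at least 48 h at 37 C; viability read as ATP content by CellTiter-Glo luminescence.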
MCF10A rerep = inducers of DNA re-replication in MCF 10A breast cells. MCF 10A DNA re-replication, Hoechst nuclear intensity, 48 h. Potency, µM (series often up to 46.1 µM), for the others: at the highest dose activity, positive = re-replication, hits mostly activators. 350,000 compounds, 2.9% hits. AID 624296; further: potency means the concentration at half of the fitted maximal effect; % of control where 0% means no effect; nearly all actives have a fitted effect of over 50% in size
DT40 TDP1 no CPT = qHTS for Inhibitors of human tyrosyl-DNA phosphodiesterase 1 (TDP1): qHTS in cells in absence of CPT. DT40 Tdp1-/- hTDP1 cells, no CPT, ATP luminescence, 48 h. Potency, µM (series often up to 46.2 µM), for inactives: top-dose activity change, negative = growth inhibition, hits mostly inhibitors. 420,000 compounds, 15% hits. AID 686978, 2013; further: potency means the concentration at half of the fitted maximal effect; on the % scale 0 is the no-effect control and ±100 the full control effect; nearly all actives have a fitted effect of over 55% in size
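A cellular qHTS used chicken DT40 cells lacking endogenous Tdp1 but carrying stably transfected human TDP1. Compounds were applied without camptothecin, and cell growth kinetics were judged by ATP-dependent luminescence after ≥48 hr.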
Numbers without * were called inactive; ? = inconclusive; · = no result given; [ ] = another dose, or the depositor's remark. Only some compounds are listed: those with a hit (about 19% of all), similar ones and a draw of the others. Unless noted, the call rests on the fitted dose curve; in most records, active means well fitted curve in the direction sought with a large enough effect; inconclusive means small, poorly fitted or top-dose-only effect, or another doubt; inactive means no such curve, though single readings can be large; an effect the other way counts as inactive or inconclusive.

SMILES | Chronic BCR inh | IL1B secr inh | SW480 rerep | DT40 TDP1 CPT | MCF10A rerep | DT40 TDP1 no CPT
O=C(C[n+]1cc(-c2ccc(Cl)cc2)n2c1CCC2)Nc1nc(-c2ccccc2)cs1 | ? | ? | -12% | ? | 0% | 5.8µM*
O=C1CCC(=O)N1c1ccc(NCCc2cccc(F)c2)c([N+](=O)[O-])c1 | -3% | 0 | 0% | 1% | -11% | 1%
COC(=O)c1ccc(CCc2cc(O)c(Br)cc2O)cc1 | · | -79* | ? | 2.1µM* | ? | 2.3µM*
FC(F)(F)c1ccc2c(c1)nc1n2CCCC1 | ? | 9 | -12% | -1% | ? | -13%
FC(F)(F)c1ccccc1-c1cncnc1NCc1cccs1 | · | · | · | -6% | · | 1%
Oc1ccc(Br)cc1/C=N/Nc1ncc(-c2ccccc2)cn1 | ? | 34 | ? | 6.5µM* | ? | 8.2µM*
CN(C)c1nc(SCC(=O)Nc2ccccc2)nc(N2CCOCC2)n1 | -7% | -1 | -7% | 3% | -2% | -16%
COC(=O)c1ccc(Nc2nc(N3CCOCC3)nc(N3CCOCC3)n2)cc1 | -6% | · | ? | ? | 6% | -24%
COCCCNC(=O)c1cc(S(=O)(=O)N2CCC3(CC2)OCCO3)ccc1F | · | 16 | · | 4% | · | -24%
COc1ccc(Cl)cc1-c1cc(C(=O)NCC2CCCCC2)[nH]n1 | · | 3 | · | 8.2µM* | · | 12µM*
CCN(CC)S(=O)(=O)c1ccc(C)c(NC(=O)CSc2nc3ccccc3[nH]2)c1 | -1% | 4 | · | ? | 1% | 23µM*
COc1cccc(-c2ccnc(-n3ncc(C(=O)N(C)CCc4ccccn4)c3C)n2)c1 | · | · | · | 17% | · | -23%
CCCN(Cc1cccs1)C(=O)Nc1cc(Cl)ccc1C | · | · | · | ? | · | 23µM*
CC(=O)c1ccc(NC(=O)C(C)n2nc(-c3ccccc3)c3cc(Cl)ccc32)cc1 (centres undefined) | ? | · | 18% | ? | ? | 16µM*
COc1ccc(-c2cc3nc4c(c(N5CCC6(CC5)OCCO6)n3n2)CCC4)cc1 | -20% | -13 | -6% | 13µM* | 1% | 26µM*
CC(C)C[C@@H](CO)N1CCN(Cc2cccc(C#N)c2)CCC1=O | -4% | -1 | -5% | -12% | -21% | -6%
COc1ccc(C(=O)CSc2nnc(CN3CCCCC3)n2-c2ccc(F)cc2)cc1 | 10% | 0 | -14% | 21µM* | ? | 13µM*
CCOC(=O)c1cccc(NC(=O)c2ncoc2-c2ccco2)c1 | · | · | · | -25% | · | -28%
CCOC(=O)c1c(C)oc2c1c(C=NCC1CCCO1)c(O)c1ccccc12 (centres undefined) | 9% | -21 | -4% | ? | ? | 18µM*
Cc1c(Br)cccc1NC(=O)C1(C)CCN1Cc1ccc(OC(C)C)cc1 (centres undefined) | · | 57 | · | -6% | · | ?
COC(=O)c1ccccc1NC(=O)CSc1nc2ccsc2c(=O)n1Cc1ccc(C(=O)O)cc1 | · | 1 | · | -22% | · | -19%
CC1=C(C(=O)NCc2cccc(F)c2)C2(CCCCCC2)OC1=O | · | · | · | -30% | · | -25%
COc1ccc(C2=NN(CC(=O)NCCCN(C)c3ccccc3)C(=O)CC2)cc1 | -29% | · | · | ? | · | 15µM*
COc1ccc(Cl)cc1NC(=O)CN1C(=O)COc2ccc(S(=O)(=O)NC3CCCC3)cc21 | · | · | · | 7% | · | -13%
